According to PubChem BioAssay:
Where “and” joins values, the source holds several entries; their conditions need not be identical. Equal entries are not always repeated. Records with an inconclusive call do not appear. For some assays here: Results with a measured potency or affinity are listed apart. Calls of active or inactive are those of the source. Unless noted, how the calls were made is not given here.

How the values were obtained:
[1] = Cy5 fluorescence interference with SSB-bound oligo, artefact control for HCV NS3 helicase inhibitor project, biochemical, NIH Clinical Collection, E. coli SSB (AID 743268)
[2] = test system: Hepatitis C virus NS3 helicase; assay: HCV NS3 helicase inhibitors, primary screen, biochemical, fluorescence polarization, NIH Clinical Collection (AID 743270); details: NS3 helicase binding to Cy5-dT15 DNA, stronger effect = higher value, concentration not given here
[3] = molecular target: Single-stranded DNA-binding protein (Escherichia coli (strain K12)) (UniProt P0AGE0); assay: E. coli SSB displacement from DNA, counter-screen for HCV NS3 helicase inhibitor project, biochemical, fluorescence polarization, NIH Clinical Collection (AID 743271; in the data active means inhibition above about 28%); details: stronger effect = higher value, concentration not given here
[4] = fluorescence interference in NS3h assay format, artefact control for HCV NS3 helicase inhibitor project, biochemical, NIH Clinical Collection (AID 743272); details: fluorescence interference counterscreen, stronger effect = lower value;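 further: HCV NS3 helicase with a Cy5 labelled single stranded DNA probe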
[5] = test system: F380Y; assay: modulators of BK channel variants, profiling panel, selectivity assay, cell-based, U2OS BacMam, thallium flux, beta subunits (AID 1259406;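 active means thallium flux through the channel raised or lowered by more than 3 SD from vehicle-only wells, actives on both sides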;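 further: initial slope of Thallos dye fluorescence rise after thallium is added; log ratio against the mean of 0.3% DMSO vehicle wells on the same plate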); details: at 30 µM
[6] = test system: F380Y/beta2Delta; assay: as above; details: at 30 µM
[7] = growth inhibition of DIPG glioma cells, dose response, cell-based, SU-DIPG-IV, MIPE4.0, CellTiter-Glo, qHTS (AID 1347063; cut-off not given, nearly all actives have AC50 up to about 30 µM;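 further: compound exposure lasted 48 hours before the viability readout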); details: SU-DIPG-IV viability, CellTiter-Glo ATP luminescence
[8] = SU-DIPG-VI glioma cell viability, MIPE4.0 library, CellTiter-Glo luminescence, qHTS (AID 1347066; cut-off not given, nearly all actives have AC50 up to about 30 µM;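 further: cells exposed to compound for 48 hours before readout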); details: CellTiter-Glo ATP luminescence
[9] = viability rescue of complex I mutant cybrids, primary screen, cell-based, galactose medium, ATP luminescence (AID 1645843;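 active means z-score of at least 1.8 in each of two replicates, scored against plate mean and spread of sample wells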;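 further: positive z means more ATP and so rescue of galactose-driven cybrid death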); details: complex I mutant cybrid cells, 72 h, stronger effect = higher value
[10] = molecular target: ATP-dependent translocase ABCB1 (Homo sapiens) (UniProt P08183); assay: MDR1 (ABCB1) efflux transporter inhibition, cell-based (AID 377; in the data active means fluorescence slope change above about 50%); details: MDR1-expressing cells, fluorescent substrate accumulation slope; stronger effect = higher value; concentration not given here
[11] = test system: Aerobactin synthetase IucA (Klebsiella pneumoniae, hypervirulent); assay: IucA enzyme inhibition, biochemical, LOPAC library, absorbance readout (AID 1346212); details: IucA enzyme assay, absorbance (OD) readout; stronger effect = lower value;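 tested at 8 µM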;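 further: 100% = no compound wells and 0% = no enzyme wells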
[12] = rescue of polyQ-huntingtin neuronal dysfunction in worms, whole organism, C. elegans mechanosensory neurons, N-terminal huntingtin (AID 1599); details: touch response, stronger effect = higher value
[13] = inhibitors of polyQ protein aggregation (AID 1604); details: polyglutamine-induced protein aggregation inhibition assay; stronger effect = higher value; tested at 2.5 µM
[14] = enhancers of glutamate uptake in motor neurons, MN-1 cell line (AID 1612); details: MN-1 motor neuron cells, stronger effect = higher value;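 further: tested at 1 µM final; 0% = mean of DMSO vehicle wells on each plate; positive means more glutamate uptake than control and negative means less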
[15] = suppressors of polyglutamine aggregation in yeast, 75Q-TubH (AID 1616); details: S. cerevisiae 75Q-TubH polyglutamine aggregation suppression; stronger effect = higher value
[16] = reducers of polyQ inclusions in PC12 cells, cell-based, NGF-treated PC12, GFPQ80 (AID 1614); details: PC12 NGF-treated GFP-polyQ80 inclusion reduction;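 further: lower means fewer inclusions and 0 means no inclusions at all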
[17] = circadian clock period modulators, cell-based, LOPAC library, luminescence reporter (AID 2774); details: circadian reporter cells, at 7 µM, actives lie on both sides;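 further: values are relative to mean of DMSO wells on each plate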
[18] = test system: Hepatitis C virus NS3 helicase; assay: HCV NS3 helicase inhibitors, primary screen, biochemical, fluorescence polarization, LOPAC1280 library (AID 687035; in the data active means inhibition above about 37%); details: Purified HCV NS3 helicase, Cy5-dT15 ssDNA binding fluorescence polarization; stronger effect = higher value; concentration not given here
[19] = Cy5 fluorescence quenching or enhancement artefacts, artefact control for HCV NS3 helicase inhibitor project, biochemical, LOPAC1280 (AID 687037); details: Cy5-DNA-NS3h complex fluorescence interference counterscreen
[20] = phospholipid biosynthesis inhibitors in animal cells, primary screen, cell-based, LOPAC library, screen 4 (AID 1347384); details: phospholipid biosynthesis inhibition screen, at 10 µM

Sequence of ATP-dependent translocase ABCB1 (Homo sapiens) (P08183 whole entry, looked up): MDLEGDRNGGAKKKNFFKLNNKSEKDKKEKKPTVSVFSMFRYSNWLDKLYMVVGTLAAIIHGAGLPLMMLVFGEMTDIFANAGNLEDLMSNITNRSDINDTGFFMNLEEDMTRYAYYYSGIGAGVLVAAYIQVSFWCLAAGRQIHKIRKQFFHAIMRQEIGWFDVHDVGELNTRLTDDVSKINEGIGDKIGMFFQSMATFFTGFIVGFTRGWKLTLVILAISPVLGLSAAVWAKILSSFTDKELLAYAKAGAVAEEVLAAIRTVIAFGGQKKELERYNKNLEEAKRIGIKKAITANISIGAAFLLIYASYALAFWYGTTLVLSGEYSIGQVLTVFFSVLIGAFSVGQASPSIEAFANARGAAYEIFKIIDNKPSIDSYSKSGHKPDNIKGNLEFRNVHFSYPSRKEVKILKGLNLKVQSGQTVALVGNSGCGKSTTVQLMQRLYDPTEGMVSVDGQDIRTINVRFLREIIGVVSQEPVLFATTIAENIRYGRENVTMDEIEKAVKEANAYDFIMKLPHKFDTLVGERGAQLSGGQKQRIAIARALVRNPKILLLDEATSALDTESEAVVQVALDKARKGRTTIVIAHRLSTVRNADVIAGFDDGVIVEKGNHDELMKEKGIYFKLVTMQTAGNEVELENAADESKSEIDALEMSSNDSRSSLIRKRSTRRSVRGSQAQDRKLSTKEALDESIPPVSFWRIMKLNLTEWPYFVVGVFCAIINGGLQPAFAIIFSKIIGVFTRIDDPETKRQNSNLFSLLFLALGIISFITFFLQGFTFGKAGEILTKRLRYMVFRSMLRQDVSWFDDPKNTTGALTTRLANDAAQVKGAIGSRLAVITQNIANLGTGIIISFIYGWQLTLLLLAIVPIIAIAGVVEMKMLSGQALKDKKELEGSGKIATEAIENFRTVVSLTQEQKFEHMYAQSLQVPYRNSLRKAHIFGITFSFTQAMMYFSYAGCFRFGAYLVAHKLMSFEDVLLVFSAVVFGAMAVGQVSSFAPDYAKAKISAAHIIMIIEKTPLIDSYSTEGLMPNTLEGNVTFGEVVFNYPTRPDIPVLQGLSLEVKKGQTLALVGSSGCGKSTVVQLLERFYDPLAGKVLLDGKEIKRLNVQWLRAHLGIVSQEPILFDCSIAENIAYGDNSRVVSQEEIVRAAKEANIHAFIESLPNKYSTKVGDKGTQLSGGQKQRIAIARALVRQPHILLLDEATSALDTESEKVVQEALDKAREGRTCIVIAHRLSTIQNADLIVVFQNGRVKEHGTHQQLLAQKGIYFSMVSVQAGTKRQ

For COc1cc2c(cc1OC)[C@@]13CCN4CC5=CCO[C@H]6CC(=O)N2[C@H]1[C@H]6[C@H]5C[C@H]43, the fluorescence ratio [1] was 0.94 (inactive), the inhibition [2] was -2.84% (inactive) and the inhibition [3] was 2.76% (inactive). For the same molecule, the fluorescence ratio [4] was 0.89 (inactive), the log fold change Tl+ flux [5] was 0.0307 (inactive) and the log fold change Tl+ flux [6] was -0.0179 (inactive).

With CC(C)CC(N(C)C)C1(c2ccc(Cl)cc2)CCC1 (stereo not given) the fluorescence ratio [1] was 1.01 (inactive) and 0.96 (inactive), the inhibition [2] was -0.22% (inactive) and -8.08% (inactive) and the inhibition [3] was -1.97% (inactive) and 1.97% (inactive). For the same molecule, the fluorescence ratio [4] was 1.01 (inactive) and 0.95 (inactive), the outcome [7] was “inactive” and the outcome [8] was “inactive”. For the same molecule, the z-score [9] was -1.39 (inactive) and -1.34 (inactive) and -2.03 (inactive).

For C=CCN1CC[C@]23c4c5ccc(O)c4O[C@H]2C(=O)CC[C@@]3(O)[C@H]1C5, the fluorescence slope change [10] was 64.1% (active), the fluorescence ratio [1] was 0.104 (active) and the inhibition [2] was -4.09% (inactive). The inhibition [3] was -4.29% (inactive), the fluorescence ratio [4] was 1.04 (inactive) and the remaining activity [11] was 107% (inactive). The z-score [9] was 0.98 (inactive) and -0.48 (inactive) and 0.575 (inactive), the log fold change Tl+ flux [5] was -0.039 (inactive) and the log fold change Tl+ flux [6] was 0.0141 (inactive).

Molecule COc1ccc(C[C@H]2NC[C@H](O)[C@H]2OC(C)=O)cc1 has a rescue above control [12] of 20.1, an inhibition of aggregation [13] of 100% and a glutamate uptake change [14] of -57.2%. For the same molecule, the aggregation suppression score [15] was 0.0246 and the z-score [9] was -0.88 (inactive).

Molecule O=c1ccc2cc(O[C@@H]3O[C@H](CO)[C@@H](O)[C@H](O)[C@H]3O)c(O)cc2o1 has a rescue above control [12] of -7.81, an inhibition of aggregation [13] of 54.9% and a glutamate uptake change [14] of 18.9%. It also gave an inclusion score [16] of 2 and an aggregation suppression score [15] of 1.

For CC[C@@H]1C(=O)OC[C@@H]1Cc1cncn1C, the fluorescence slope change [10] was 105% (active), the rescue above control [12] was 1.26 and the inhibition of aggregation [13] was 35.3%. For the same molecule, the glutamate uptake change [14] was 4.33%, the inclusion score [16] was 2 and the aggregation suppression score [15] was 1.4. The period change [17] was -0.045 hour (inactive) and -0.055 hour (inactive), the inhibition [18] was -2% (inactive) and 1% (inactive) and the fluorescence ratio (interference) [19] was 1 (inactive). The remaining activity [11] was 112% (inactive) and 106% (inactive) and the z-score [9] was 0.47 (inactive) and 0.265 (inactive) and 0.26 (inactive).

For CNC(C)C(O)c1ccccc1 (stereo not given), the rescue above control [12] was -2.36 and -10.7, the inhibition of aggregation [13] was 84.6% and 51.5% and the glutamate uptake change [14] was -17.5% and 6.9%. The inclusion score [16] was 2 and the aggregation suppression score [15] was 1.13 and 1.02.

Molecule CCCCCCCCCCCCCCCC[n+]1ccccc1 has a rescue above control [12] of 0, an inhibition of aggregation [13] of 52.2% and a glutamate uptake change [14] of -18.1%. It also gave an aggregation suppression score [15] of -0.00459.

With O=[N+]([O-])c1cc([As](=O)(O)O)ccc1O the rescue above control [12] was -4.04, the inhibition of aggregation [13] was 3.7% and the glutamate uptake change [14] was -17%. For the same molecule, the inclusion score [16] was 1.5 and the aggregation suppression score [15] was 1.08.

CN(C)[C@@H]1C(=O)C(C(N)=O)=C(O)[C@@]2(O)C(=O)C3=C(O)c4c(O)ccc(Cl)c4[C@@](C)(O)[C@H]3C[C@@H]12 showed a rescue above control [12] of 0, an inhibition of aggregation [13] of 9.52% and a glutamate uptake change [14] of 10.1%. It also gave an inclusion score [16] of 0 and an aggregation suppression score [15] of 0.363.

ClC1C(Cl)C(Cl)C(Cl)C(Cl)C1Cl (stereo not given) showed a rescue above control [12] of -3.21, an inhibition of aggregation [13] of 69.4% and a glutamate uptake change [14] of 1.02%. It also gave an aggregation suppression score [15] of -0.101.

For CN1CCc2cc3c(cc2C1O)OCO3 (stereo not given), the fluorescence slope change [10] was 10.4% (inactive), the rescue above control [12] was 11.7 and the inhibition of aggregation [13] was 65.5%. The glutamate uptake change [14] was 6.97%, the inclusion score [16] was 2 and the aggregation suppression score [15] was 1.11.

In the case of CC[N+]1(C)CCCC(OC(=O)C(O)(c2ccccc2)c2ccccc2)C1 (stereo not given), the fluorescence slope change [10] is reported as 17.6% (inactive), the rescue above control [12] is reported as -4.25 and the inhibition of aggregation [13] is reported as 91.6%. For the same molecule, the glutamate uptake change [14] was -17.4%, the inclusion score [16] was 2 and the aggregation suppression score [15] was 1.25.

[N-]=[N+]=CC(=O)OCC(N)C(=O)O (stereo not given) gave a rescue above control [12] of 6.35, an inhibition of aggregation [13] of -39.4% and a glutamate uptake change [14] of -10.2%. The inclusion score [16] was 1 and the aggregation suppression score [15] was 0.586.

C=CCC1(C(C)CCC)C(=O)N=C(S)NC1=O (stereo not given) showed a rescue above control [12] of 6.87, an inhibition of aggregation [13] of 42.9% and a glutamate uptake change [14] of 8.72%. The inclusion score [16] was 2 and the aggregation suppression score [15] was 1.19.

In the case of CN1C2CCC1CC(OC(c1ccccc1)c1ccccc1N)C2 (stereo not given), the period change [17] is reported as 0.055 h (inactive), the inhibition [18] is reported as -3% (inactive) and the fluorescence ratio (interference) [19] is reported as 1 (inactive). For the same molecule, the remaining activity [11] was 119% (inactive), the outcome [20] was “inactive” and the z-score [9] was -0.4 (inactive).

With CC1=NCCc2c1[nH]c1cc(O)ccc21 the fluorescence slope change [10] was 159% (active), the rescue above control [12] was 0.94 and the inhibition of aggregation [13] was 14.3%. The glutamate uptake change [14] was 13.4%, the inclusion score [16] was 2 and the aggregation suppression score [15] was 1.24.

For CC1=C(O)C(=O)C=C2C1=CC=C1[C@@]2(C)CC[C@@]2(C)[C@@H]3C[C@](C)(C(=O)O)CC[C@]3(C)CC[C@]12C, the AC50 [7] was 1.32 µM (active) and the AC50 [8] was 1.18 µM (active).

NC(N)=NOCC[C@H](N)C(=O)O showed a rescue above control [12] of -6.04, an inhibition of aggregation [13] of 85.9% and a glutamate uptake change [14] of 11.4%. For the same molecule, the inclusion score [16] was 2, the aggregation suppression score [15] was 1.39 and the period change [17] was -0.04 h (inactive). The inhibition [18] was 2% (inactive), the fluorescence ratio (interference) [19] was 1 (inactive) and the remaining activity [11] was 106% (inactive) and 121% (inactive). The outcome [20] was “inactive” and the z-score [9] was 0.085 (inactive).

For COc1cc(OC)c(OC)cc1C=O, the outcome [7] was “inactive” and the outcome [8] was “inactive”.

In the case of COc1ccc2c(c1O)-c1c(OC)c(OC)cc3c1[C@H](C2)N(C)CC3, the fluorescence slope change [10] is reported as 13.7% (inactive).

With COC1=C[C@@H]2[C@@H]3Cc4ccc(OC)c(O)c4[C@]2(CCN3C)CC1=O the AC50 [7] was 0.935 µM (active) and the outcome [8] was “inactive”.

In the case of COc1ccc2c(c1)[nH]c1c(C)nccc12, the fluorescence slope change [10] is reported as 59.3% (active) and the z-score [9] is reported as -0.45 (inactive).

Molecule CN[C@@H](C)[C@@H](O)c1ccccc1 has a rescue above control [12] of -0.65, an inhibition of aggregation [13] of 80.3% and a glutamate uptake change [14] of -5.15%. The inclusion score [16] was 2 and the aggregation suppression score [15] was 1.15.
